# Potency and affinity values are given separately. A number with no mark means an inactive call. The rule behind the calls is not given here.
# Assay: viability loss in HEK293 cells – cell-based, plate reader, cherry-picked samples, cytotoxicity control, dose response (AID 743446)
# Conditions: active compounds read low; at 26 µM unless noted
row,Compound,max activity
1,COc1ccc(-n2cc(C(=O)c3ccccc3O)cn2)cc1,69.9% [at 3 µM]
2,Cc1cc(-c2nc3cc(F)ccc3s2)ccc1N,28.1% [at 1.6 µM]
3,CNCc1ccccc1Sc1ccc(O)c(O)c1,-16.4%
4,O=C(CN1CCOc2ccccc21)NCc1ccc(F)cc1,16.4% [at 6 µM]

# — PubChem BioAssay AID743446 (Broad Institute, 2014)
